The entries come from a sample that favours hits as a whole.
p53null 39C tox – qHTS Screen for Compounds that Selectively Target Cancer Cells with p53 Mutations: Cytotoxicity of p53 Null Cells at the Nonpermissive Temperature. H1299 p53-null (neo) cells, 39C, ATPlite viability, 24 h. Potency, µM (series often up to 46.1 µM), for inactives: top-dose activity, negative = cell killing, actives largely listed as cytotoxic. 0.97% of 55,000 active;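 also: potency is read from the fitted curve at half-maximal effect; 0% = DMSO only and -100% = full killing by 100 µM tamoxifen; nearly all actives have a fitted effect of over 50% in size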
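Concentration-response (up to 46 uM) was run for 24 h at the nonpermissive 39C on H1299-p53A138V or H1299-neo cells. ATP content was measured with ATPlite luminescence. AC50 values were Hill-modeled after normalizing between DMSO and 100 uM tamoxifen killing.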
NTMT1 inhibitor – Primary qHTS for Inhibitors of N-terminal methyltransferase 1 (NTMT1): MTaseGlo Assay | AID 1645870, 2021 | N-terminal Xaa-Pro-Lys N-methyltransferase 1 (Homo sapiens), Q9BV86 | NTMT1 MTase-Glo SAH luminescence, purified enzyme | 2.5% of 59,000 active | Potency, µM (highest dose often 114 µM), inactives show at the top dose activity change, negative = inhibition, usual class: inhibitors;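 also: potency is read from the fitted curve at half-maximal effect; plate controls were DMSO vehicle for no effect and no enzyme for full effect; nearly all actives have a fitted effect of over 65% in size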
Target sequence (Q9BV86 whole entry, looked up): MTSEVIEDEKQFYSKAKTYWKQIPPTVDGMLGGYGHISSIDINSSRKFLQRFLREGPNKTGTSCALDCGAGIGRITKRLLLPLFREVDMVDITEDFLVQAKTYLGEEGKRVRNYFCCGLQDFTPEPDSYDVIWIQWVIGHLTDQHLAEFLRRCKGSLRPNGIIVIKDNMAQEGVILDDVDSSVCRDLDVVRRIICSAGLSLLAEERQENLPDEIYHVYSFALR
OvCa metastasis – Primary qHTS assay for Inhibitors of ovarian cancer metastasis using an organotypic tumor microenvironment (TME) model; 0.1% of 46,000 active; AID 1963576, 2024; Potency, µM (doses to about 45.8 µM), for inactives: at the highest dose activity change, negative = inhibition, actives largely listed as inhibitors; SKOV3ip1-GFP adhesion/invasion on 3D omental model, fluorescence;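 also: potency is read from the fitted curve at half-maximal effect; plate controls were DMSO wells for no effect and tomatine positive control wells for full effect; nearly all actives have a fitted effect of over 65% in size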
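Adhesion/invasion was scored as fixed GFP-labeled SKOV3ip1 cell counts (488/509 nm), normalized to DMSO and tomatine controls. Cancer cells in serum-free medium, with four compound doses (0.36-46 umol/L), sat 2 hr at RT then 16 hr at 37 C on a 48 hr fibroblast/mesothelial/ECM culture.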
Sfp qHTS opt – qHTS Assay for Inhibitos of Bacillus subtilis Sfp phosphopantetheinyl transferase (PPTase): Chemistry Optimization Followup; shares compounds with NTMT1 inhibitor; purified Sfp PPTase enzyme activity, qHTS; Potency, µM (highest dose often 114 µM), for inactives: at the highest dose activity change, negative = inhibition, hits mostly inhibitors; 78% of 230 active; AID 540350, 2011
Bsub HM489 growth – qHTS for Inhibitos of Bacillus subtilis Sfp phosphopantetheinyl transferase (PPTase): Chemistry Optimization Followup in B. Subtilis HM489 | shares compounds with NTMT1 inhibitor | B. subtilis HM489 (acpS-) growth, BacTiter-Glo, 5 h | Potency, µM (doses to about 114 µM), for the others: top-dose activity change, negative = inhibition, usual class: inhibitors | 50% of 220 active | AID 540353, 2011
Sfp PPTase gel – Gel-Based Assay for Inhibitos of Bacillus subtilis Sfp phosphopantetheinyl transferase (PPTase): Chemistry Optimization Followup. 54% of 220 active. shares compounds with NTMT1 inhibitor. Potency, µM (highest dose often 250 µM), without a hit: at the top dose activity change, negative = inhibition, hits mostly inhibitors. purified Sfp PPTase, gel-based product detection
Sfp SAR2 – qHTS Assay for Inhibitors of Bacillus subtilis Sfp phosphopantetheinyl transferase (PPTase): SAR Round 2; shares compounds with NTMT1 inhibitor; 87% of 230 active; purified Sfp enzyme, PPTase activity, qHTS; Potency, µM (doses to about 57.1 µM), for inactives: top-dose activity change, negative = inhibition, usual class: inhibitors
USP2a K63 – Confirmation Assay for Inhibitors of Ubiquitin-specific Protease USP2a Using CHOP2 as the Reporter: K633 | 80% of 30 active | shares compounds with NTMT1 inhibitor | USP2 cleavage of DiUb K63-3IQF, fluorescence kinetic | Potency, µM (highest dose often 57.5 µM), for the others: at the highest dose activity change, negative = inhibition, most hits filed as inhibitors | AID 652172, 2013
Casp6 counter – qHTS for Inhibitors of Ubiquitin-specific Protease USP2a Using CHOP2 as the Reporter: Caspase 6 Assay. 30 tested, under 10 active. shares compounds with NTMT1 inhibitor. Caspase 6 enzyme, Caspase-Glo 6 luminescence. AID 652277, 2013. activity change, negative = inhibition, % at 46.1 µM
HSD17B4 counter – Extended Characterization of HPGD Inhibitors: Counterscreen Against HSD17b4; shares compounds with NTMT1 inhibitor; purified HSD17B4, estradiol/NAD+, NADH fluorescence; Potency, µM (top dose mostly 57.1 µM), for the others: at the top dose activity change, negative = inhibition, actives largely listed as inhibitors; 10% of 230 active; AID 743187, 2013
ALDH1A1 counter – Extended Characterization of HPGD Inhibitors: Counterscreen Against ALDH1A1; shares compounds with NTMT1 inhibitor; recombinant ALDH1A1, NADH fluorescence, propionaldehyde/NAD+; Potency, µM (doses to about 57.1 µM), for the others: top-dose activity change, negative = inhibition, most hits filed as inhibitors; 93% of 230 active; AID 743195, 2013
NNMT counter – Counterscreen qHTS for Inhibitors of N-terminal methyltransferase 1 (NTMT1): NNMT MTaseGlo assay | shares compounds with NTMT1 inhibitor | NNMT MTase-Glo luminescence, SAH detection | Potency, µM (titrated, usually from 57.1 µM), inactives show at the top dose activity, negative = inhibition, actives largely listed as inhibitors | 10% of 120 active | AID 1645878, 2021
Target sequence (P40261 whole entry, looked up): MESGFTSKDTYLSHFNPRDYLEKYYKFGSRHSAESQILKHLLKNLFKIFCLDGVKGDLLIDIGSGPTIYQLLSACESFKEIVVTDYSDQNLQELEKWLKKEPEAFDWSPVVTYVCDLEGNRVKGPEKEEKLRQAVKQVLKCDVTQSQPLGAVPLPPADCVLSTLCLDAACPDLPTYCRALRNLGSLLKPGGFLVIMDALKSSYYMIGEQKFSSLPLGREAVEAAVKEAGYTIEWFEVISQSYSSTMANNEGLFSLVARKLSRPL
* hit, by the source's call; i = inactive; u = inconclusive; x = no result shown; [ ] = dose if it differs, or a comment. Calls follow the shape of the dose curve; as a rule, active = well fitted curve in the direction sought with a large enough effect; inconclusive = small, poorly fitted or top-dose-only effect, or another doubt; inactive = no such curve, though single readings can be large; an effect the other way counts as inactive or inconclusive.

SMILES	p53null 39C tox	NTMT1 inhibitor	OvCa metastasis	others
CCOc1ccc(CCNC(=O)c2cccc(C(=O)c3ccccc3)c2)cc1OCC	x	5%	x
COc1c(C(C)C)c(O)c(O)c2c1C(OC)[C@H]1OC(=O)[C@@]23CCCC(C)(C)[C@H]13 (stereo partly drawn)	x	12%[29.8 µM]	x	NNMT counter=-10%[38.3 µM]
COC(=O)c1ccc(O)c2ncc(N3CC[C@H](N)C3)cc12	x	4%	x
CC(C)C[C@H](C(=O)O)c1cc(-c2ccc(C(F)(F)F)cc2)cc(-c2ccc(C(F)(F)F)cc2)c1	x	-17%[57.5 µM]	x
Cc1cc(C)cc(NC(=S)N2CCN(c3ncccn3)CC2)c1	3%[1.84 µM]	x	x
C[C@]12CC[C@@H]3c4ccc(O)c(O)c4CC[C@H]3[C@@H]1CCC2=O	x	28µM*	x	NNMT counter=35µM*
CC#C[C@@H](CC(=O)O)c1ccc(OCc2cccc(-c3ccc(C(F)(F)F)cc3)c2)cc1	x	22µM*	x	NNMT counter=u
CCCCN=C(N)NC(=N)N	x	42%[57.5 µM]	x
Cc1ccc(S(=O)(=O)Nc2cnccc2C(=O)Nc2nc(-c3ccc(-c4ccccc4)cc3)cs2)cc1	x	12%	x	USP2a K63=1.7µM*;Casp6 counter=-22
OCc1ccc(-c2ccc(-c3ccc(CO)s3)o2)s1	x	u	i	NNMT counter=-28%[28.6 µM]
Cc1nnc(-c2ccccc2)n1CCCn1ccnc1	x	10%	x
FC(F)(F)c1ccc(N2CCN(C(=S)Nc3ccccn3)CC2)cc1	x	u	x	Sfp qHTS opt=2.4µM*;Bsub HM489 growth=21µM*;Sfp PPTase gel=5µM*;Sfp SAR2=0.58µM*;HSD17B4 counter=-11%;ALDH1A1 counter=2.4µM*
CCOC(=O)N[C@@H]1CC[C@@H]2[C@@H](C1)C[C@H]1C(=O)O[C@H](C)[C@H]1[C@H]2/C=C/c1ccc(-c2cccc(F)c2)cn1	x	26%	x
COc1ccc(NC(=O)c2cnn3c(C)cc(C)nc23)cc1Cl	x	2%[57.5 µM]	x
CCN(CC)CCCC[C@H](NC(=O)[C@H](CC(C)C)NC(=O)[C@H](C)NC(=O)[C@H](Cc1ccccc1)NC(=O)c1ccc(C(C)(C)C)cc1)C(=O)N[C@@H](CO)C(=O)OC	x	8%	x
Cc1ccc(S(=O)(=O)Nc2cnccc2C(=O)Nc2nc(-c3cccc(C)c3)cs2)cc1	x	x	x	USP2a K63=1.9µM*;Casp6 counter=-14
Cc1ccc(OCCn2c(CCNC(=O)c3ccccn3)nc3ccccc32)cc1	x	13%	x
O=C(Nc1ccc(S(=O)(=O)Nc2nc(-c3ccccc3)cs2)cc1)c1ccc2ccccc2c1	x	-10%	x
C[C@]12CC[C@@H]3c4ccc(OC(=O)c5ccccc5)cc4CC[C@H]3[C@@H]1CC[C@@H]2O	x	-2%[57.5 µM]	x
C=Cc1cc2oc(-c3ccc(O)c(F)c3)nc2cc1O	x	28µM*	x	NNMT counter=u
Cc1[nH]cnc1CN1CCN(C(=O)N[C@@H](CC(C)C)C(=O)O)[C@@H](Cc2ccccc2)C1=O	x	12%	x
